This is an account of results in ChEMBL document CHEMBL1961873, “Compounds: GSK PKIS; Assays: Nanosyn kinase panel” (2012).

As usually defined, the inhibition is the relative decrease from the control value, in per cent.

Test [1] concerns the target High affinity nerve growth factor receptor (Homo sapiens) (UniProt P04629). The following applies: at 1 µM.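 Note: each value is the mean percent inhibition of TRKA.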
Test [2] deals with BDNF/NT-3 growth factors receptor (Homo sapiens) (UniProt Q16620). The following applies: at 0.1 µM.
The target is the same in test [3]. As to conditions: at 1 µM.
Test [4] concerns the target NT-3 growth factor receptor (Homo sapiens) (UniProt Q16288). As to conditions: at 0.1 µM.
Test [5] shares this target. The following applies: at 1 µM.
Test [6] concerns the target T1, Tyrosine-protein kinase TXK (Homo sapiens) (UniProt P42681).
T1 sequence (whole entry): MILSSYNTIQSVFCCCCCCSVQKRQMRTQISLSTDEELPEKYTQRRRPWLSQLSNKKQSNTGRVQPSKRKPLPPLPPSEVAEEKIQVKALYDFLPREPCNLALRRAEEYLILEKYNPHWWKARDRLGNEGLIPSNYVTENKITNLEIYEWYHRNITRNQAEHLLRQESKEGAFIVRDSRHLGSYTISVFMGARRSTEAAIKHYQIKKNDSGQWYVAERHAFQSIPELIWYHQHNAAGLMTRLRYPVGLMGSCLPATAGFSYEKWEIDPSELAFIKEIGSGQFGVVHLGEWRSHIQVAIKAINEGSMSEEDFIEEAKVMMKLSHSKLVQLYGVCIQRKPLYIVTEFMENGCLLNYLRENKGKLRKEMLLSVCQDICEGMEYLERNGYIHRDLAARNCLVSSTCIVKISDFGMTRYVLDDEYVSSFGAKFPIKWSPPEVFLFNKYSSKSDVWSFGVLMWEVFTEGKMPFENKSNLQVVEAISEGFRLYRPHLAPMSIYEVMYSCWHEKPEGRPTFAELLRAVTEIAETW
The following applies: at 0.1 µM.

In test [7] the target is T1, Tyrosine-protein kinase TXK (Homo sapiens). As to conditions: at 1 µM.
Test [8] concerns the target Non-receptor tyrosine-protein kinase TYK2 (Homo sapiens) (UniProt P29597). As to conditions: at 0.1 µM.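 Note: each value is a mean of the inhibition readings.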
For test [9], the target named is T2, Dual specificity protein kinase TTK (Homo sapiens) (UniProt P33981).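 Note: reported figures are mean TTK inhibition at 1 µM.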
T2 sequence (whole entry): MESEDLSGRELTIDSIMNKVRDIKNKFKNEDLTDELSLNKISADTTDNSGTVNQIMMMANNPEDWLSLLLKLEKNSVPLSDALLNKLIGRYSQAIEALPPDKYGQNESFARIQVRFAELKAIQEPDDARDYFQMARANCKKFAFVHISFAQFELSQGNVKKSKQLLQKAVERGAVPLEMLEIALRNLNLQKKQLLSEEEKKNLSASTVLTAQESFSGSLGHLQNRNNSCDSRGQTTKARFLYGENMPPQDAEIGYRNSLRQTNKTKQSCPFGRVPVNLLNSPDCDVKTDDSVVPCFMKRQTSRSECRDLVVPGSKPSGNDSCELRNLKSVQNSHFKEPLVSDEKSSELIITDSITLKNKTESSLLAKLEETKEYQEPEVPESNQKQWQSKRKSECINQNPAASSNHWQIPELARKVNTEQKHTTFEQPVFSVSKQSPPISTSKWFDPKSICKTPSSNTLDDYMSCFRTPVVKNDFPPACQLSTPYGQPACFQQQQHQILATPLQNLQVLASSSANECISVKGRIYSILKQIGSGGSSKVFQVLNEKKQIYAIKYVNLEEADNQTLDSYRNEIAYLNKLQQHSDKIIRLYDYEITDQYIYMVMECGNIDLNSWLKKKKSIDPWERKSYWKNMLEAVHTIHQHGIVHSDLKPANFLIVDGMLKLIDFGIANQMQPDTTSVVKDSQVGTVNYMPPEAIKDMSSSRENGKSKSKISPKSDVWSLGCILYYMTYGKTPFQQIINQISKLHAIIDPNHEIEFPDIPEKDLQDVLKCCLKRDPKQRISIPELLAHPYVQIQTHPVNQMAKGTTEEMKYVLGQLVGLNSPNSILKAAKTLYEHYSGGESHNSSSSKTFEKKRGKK
The following applies: at 1 µM.

The target in test [10] is T3, Aurora kinase A (Homo sapiens) (UniProt O14965).
T3 sequence (whole entry): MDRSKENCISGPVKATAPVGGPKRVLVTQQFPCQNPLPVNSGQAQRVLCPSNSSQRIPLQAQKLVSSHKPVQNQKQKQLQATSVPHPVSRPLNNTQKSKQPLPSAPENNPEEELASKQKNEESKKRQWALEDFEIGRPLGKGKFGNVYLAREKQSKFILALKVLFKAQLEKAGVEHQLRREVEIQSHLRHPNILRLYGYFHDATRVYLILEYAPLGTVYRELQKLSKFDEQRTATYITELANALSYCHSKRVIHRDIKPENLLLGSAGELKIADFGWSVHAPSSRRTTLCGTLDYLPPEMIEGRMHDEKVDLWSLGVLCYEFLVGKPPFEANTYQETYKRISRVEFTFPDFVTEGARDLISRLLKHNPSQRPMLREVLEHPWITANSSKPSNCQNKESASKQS
As to conditions: at 0.1 µM.

Test [11] concerns the target T3, Aurora kinase A (Homo sapiens). The following applies: at 1 µM.
Test [12] deals with Aurora kinase B (Homo sapiens) (UniProt Q96GD4). As to conditions: at 0.1 µM.
Test [13] shares this target. As to conditions: at 1 µM.
Test [14] deals with T4, Aurora kinase C (Homo sapiens) (UniProt Q9UQB9).
T4 sequence (whole entry): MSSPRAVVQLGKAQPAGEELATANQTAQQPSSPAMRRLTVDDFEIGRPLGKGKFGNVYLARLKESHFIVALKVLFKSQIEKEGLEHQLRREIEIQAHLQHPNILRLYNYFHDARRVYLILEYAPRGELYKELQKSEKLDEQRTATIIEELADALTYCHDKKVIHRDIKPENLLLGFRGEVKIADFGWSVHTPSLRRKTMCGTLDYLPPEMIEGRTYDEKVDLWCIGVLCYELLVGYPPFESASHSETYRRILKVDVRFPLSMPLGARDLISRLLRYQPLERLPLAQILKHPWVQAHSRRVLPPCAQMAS
The following applies: at 0.1 µM.

In test [15] the target is T4, Aurora kinase C (Homo sapiens). As to conditions: at 1 µM.
The target of test [16] is Serine/threonine-protein kinase 10 (Homo sapiens) (UniProt O94804). As to conditions: at 0.1 µM.
For test [17] the target is unchanged. As to conditions: at 1 µM.
For test [18], the target named is T5, Mitogen-activated protein kinase kinase kinase kinase 2 (Homo sapiens) (UniProt Q12851).
T5 sequence (whole entry): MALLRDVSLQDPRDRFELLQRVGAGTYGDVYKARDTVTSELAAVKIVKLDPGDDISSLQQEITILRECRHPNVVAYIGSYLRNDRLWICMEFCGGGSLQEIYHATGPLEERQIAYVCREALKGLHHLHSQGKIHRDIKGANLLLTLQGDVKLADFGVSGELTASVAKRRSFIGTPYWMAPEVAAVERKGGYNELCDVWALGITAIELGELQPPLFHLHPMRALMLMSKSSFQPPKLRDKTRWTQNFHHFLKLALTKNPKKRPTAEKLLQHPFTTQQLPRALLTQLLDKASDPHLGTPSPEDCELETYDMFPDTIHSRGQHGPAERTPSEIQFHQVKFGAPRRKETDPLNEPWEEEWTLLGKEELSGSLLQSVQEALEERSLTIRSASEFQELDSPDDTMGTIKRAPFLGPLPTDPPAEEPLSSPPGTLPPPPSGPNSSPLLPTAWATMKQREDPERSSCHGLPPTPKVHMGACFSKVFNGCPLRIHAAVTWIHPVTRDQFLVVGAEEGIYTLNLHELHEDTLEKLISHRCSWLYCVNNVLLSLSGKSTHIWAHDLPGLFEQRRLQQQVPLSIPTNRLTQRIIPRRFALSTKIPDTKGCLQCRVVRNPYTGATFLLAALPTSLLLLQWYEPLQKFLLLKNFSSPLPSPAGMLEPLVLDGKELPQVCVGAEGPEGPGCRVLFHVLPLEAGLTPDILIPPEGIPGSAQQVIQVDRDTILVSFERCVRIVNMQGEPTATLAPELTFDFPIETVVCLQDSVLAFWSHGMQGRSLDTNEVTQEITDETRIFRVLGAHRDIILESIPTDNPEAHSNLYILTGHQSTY
The following applies: at 0.1 µM.

For test [19], the target named is T5, Mitogen-activated protein kinase kinase kinase kinase 2 (Homo sapiens). The following applies: at 1 µM.
The target of test [20] is Mitogen-activated protein kinase kinase kinase kinase 4 (Homo sapiens) (UniProt O95819). As to conditions: at 0.1 µM.

Structures are written as SMILES.

Chain of Mitogen-activated protein kinase kinase kinase kinase 4 (Homo sapiens) (O95819 2-1239 limits assumed): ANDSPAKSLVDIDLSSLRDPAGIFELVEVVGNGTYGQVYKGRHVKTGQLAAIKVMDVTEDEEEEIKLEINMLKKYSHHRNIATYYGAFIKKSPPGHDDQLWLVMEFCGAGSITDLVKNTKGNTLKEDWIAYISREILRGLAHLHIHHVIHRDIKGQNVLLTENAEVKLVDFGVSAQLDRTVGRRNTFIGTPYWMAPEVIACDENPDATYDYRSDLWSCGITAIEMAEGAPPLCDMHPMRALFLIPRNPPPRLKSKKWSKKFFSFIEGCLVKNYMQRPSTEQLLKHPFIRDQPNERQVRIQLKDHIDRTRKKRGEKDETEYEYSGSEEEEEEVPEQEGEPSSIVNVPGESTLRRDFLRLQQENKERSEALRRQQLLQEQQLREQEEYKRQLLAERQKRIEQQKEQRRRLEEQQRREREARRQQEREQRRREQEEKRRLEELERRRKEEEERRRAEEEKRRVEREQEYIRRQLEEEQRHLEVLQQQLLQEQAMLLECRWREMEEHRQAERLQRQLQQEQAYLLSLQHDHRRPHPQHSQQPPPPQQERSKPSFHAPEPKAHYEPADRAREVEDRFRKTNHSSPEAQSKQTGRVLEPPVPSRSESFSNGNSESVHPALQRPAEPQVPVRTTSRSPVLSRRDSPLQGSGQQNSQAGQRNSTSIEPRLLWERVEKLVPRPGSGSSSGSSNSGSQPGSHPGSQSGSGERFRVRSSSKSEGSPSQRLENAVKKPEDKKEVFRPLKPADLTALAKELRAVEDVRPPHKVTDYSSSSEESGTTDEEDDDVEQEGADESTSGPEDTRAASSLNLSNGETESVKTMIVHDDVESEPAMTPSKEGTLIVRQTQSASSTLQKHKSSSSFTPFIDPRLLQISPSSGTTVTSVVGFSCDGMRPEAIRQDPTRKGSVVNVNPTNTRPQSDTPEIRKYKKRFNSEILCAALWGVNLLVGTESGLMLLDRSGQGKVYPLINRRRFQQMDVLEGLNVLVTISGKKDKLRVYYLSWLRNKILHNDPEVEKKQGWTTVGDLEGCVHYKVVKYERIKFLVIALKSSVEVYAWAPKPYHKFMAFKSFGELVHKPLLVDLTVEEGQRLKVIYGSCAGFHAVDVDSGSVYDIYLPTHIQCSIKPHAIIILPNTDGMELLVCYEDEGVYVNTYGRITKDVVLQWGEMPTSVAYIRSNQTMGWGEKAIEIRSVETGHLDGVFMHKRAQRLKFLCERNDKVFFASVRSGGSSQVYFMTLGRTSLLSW
Chain of Serine/threonine-protein kinase 10 (Homo sapiens) (O94804 whole entry, looked up): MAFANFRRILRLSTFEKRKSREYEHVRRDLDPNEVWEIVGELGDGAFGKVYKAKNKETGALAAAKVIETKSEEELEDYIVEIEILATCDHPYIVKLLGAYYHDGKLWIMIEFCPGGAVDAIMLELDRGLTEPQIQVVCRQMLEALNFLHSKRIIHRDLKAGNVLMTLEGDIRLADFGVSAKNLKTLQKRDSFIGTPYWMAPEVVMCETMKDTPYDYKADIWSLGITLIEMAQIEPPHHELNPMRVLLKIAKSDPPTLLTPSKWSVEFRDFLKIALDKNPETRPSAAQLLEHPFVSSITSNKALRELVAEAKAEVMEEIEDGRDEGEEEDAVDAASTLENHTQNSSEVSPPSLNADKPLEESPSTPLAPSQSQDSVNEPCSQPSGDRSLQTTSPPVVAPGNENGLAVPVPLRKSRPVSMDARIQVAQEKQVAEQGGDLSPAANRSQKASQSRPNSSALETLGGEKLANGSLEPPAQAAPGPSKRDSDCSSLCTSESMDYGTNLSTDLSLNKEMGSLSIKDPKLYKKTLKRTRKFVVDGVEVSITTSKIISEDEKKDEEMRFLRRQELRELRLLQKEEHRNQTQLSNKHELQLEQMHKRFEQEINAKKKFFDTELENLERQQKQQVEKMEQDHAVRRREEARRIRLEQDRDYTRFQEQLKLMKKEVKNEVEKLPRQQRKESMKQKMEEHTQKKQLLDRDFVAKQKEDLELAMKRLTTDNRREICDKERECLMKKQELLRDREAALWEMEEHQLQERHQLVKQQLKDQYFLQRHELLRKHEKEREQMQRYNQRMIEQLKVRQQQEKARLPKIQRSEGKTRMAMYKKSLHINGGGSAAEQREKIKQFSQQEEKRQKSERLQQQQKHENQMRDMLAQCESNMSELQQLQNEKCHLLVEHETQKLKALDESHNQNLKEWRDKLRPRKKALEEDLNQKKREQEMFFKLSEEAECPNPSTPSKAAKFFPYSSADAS
Chain of High affinity nerve growth factor receptor (Homo sapiens) (P04629 33-796 limits assumed): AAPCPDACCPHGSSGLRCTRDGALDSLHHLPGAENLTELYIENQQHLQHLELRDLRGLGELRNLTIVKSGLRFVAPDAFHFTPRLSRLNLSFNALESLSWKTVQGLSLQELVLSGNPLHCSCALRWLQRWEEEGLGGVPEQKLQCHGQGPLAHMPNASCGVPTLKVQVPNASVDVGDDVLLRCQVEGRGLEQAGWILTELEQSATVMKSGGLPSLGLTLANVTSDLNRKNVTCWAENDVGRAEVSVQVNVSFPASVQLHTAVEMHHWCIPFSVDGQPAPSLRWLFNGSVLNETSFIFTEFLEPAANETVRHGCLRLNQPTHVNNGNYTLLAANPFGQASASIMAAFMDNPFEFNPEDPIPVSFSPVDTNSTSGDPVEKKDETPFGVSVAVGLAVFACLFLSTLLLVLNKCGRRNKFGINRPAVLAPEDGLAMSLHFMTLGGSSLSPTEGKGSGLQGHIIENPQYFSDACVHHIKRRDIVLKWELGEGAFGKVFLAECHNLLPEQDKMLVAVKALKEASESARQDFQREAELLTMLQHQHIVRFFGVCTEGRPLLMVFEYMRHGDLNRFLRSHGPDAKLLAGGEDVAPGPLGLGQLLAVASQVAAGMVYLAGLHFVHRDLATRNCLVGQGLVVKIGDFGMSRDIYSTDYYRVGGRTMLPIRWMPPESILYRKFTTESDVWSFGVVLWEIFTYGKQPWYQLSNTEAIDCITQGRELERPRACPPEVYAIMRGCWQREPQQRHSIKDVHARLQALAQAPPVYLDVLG
Chain of Aurora kinase B (Homo sapiens) (Q96GD4 whole entry): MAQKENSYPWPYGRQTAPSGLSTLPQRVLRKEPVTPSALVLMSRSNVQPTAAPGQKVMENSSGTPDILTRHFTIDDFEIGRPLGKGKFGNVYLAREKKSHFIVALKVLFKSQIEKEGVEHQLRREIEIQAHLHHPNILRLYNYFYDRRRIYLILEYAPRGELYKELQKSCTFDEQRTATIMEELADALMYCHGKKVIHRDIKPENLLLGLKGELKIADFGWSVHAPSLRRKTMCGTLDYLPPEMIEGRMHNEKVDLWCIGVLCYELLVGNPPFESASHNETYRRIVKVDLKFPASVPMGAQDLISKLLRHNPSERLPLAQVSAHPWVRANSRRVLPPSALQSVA
Chain of BDNF/NT-3 growth factors receptor (Homo sapiens) (Q16620 32-822 limits assumed): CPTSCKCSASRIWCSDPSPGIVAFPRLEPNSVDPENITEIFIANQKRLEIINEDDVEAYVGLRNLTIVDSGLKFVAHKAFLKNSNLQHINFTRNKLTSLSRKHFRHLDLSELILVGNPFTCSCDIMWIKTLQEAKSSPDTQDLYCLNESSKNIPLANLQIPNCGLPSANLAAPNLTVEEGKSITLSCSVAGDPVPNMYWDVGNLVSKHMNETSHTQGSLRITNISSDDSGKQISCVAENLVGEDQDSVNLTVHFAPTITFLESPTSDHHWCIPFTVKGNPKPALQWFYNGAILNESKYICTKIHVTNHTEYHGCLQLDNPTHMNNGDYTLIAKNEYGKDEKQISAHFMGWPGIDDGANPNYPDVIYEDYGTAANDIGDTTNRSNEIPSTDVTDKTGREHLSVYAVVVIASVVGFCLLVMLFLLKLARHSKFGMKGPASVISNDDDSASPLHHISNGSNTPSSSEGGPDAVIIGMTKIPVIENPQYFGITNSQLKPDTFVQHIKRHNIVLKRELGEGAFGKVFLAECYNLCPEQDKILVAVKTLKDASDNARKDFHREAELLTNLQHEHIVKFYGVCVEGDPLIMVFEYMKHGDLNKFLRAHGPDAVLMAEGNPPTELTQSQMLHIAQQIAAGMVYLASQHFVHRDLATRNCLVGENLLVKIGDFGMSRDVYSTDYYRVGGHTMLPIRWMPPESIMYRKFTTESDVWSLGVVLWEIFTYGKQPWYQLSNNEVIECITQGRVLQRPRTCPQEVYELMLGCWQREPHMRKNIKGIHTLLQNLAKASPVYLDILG
Chain of NT-3 growth factor receptor (Homo sapiens) (Q16288 32-839 limits assumed): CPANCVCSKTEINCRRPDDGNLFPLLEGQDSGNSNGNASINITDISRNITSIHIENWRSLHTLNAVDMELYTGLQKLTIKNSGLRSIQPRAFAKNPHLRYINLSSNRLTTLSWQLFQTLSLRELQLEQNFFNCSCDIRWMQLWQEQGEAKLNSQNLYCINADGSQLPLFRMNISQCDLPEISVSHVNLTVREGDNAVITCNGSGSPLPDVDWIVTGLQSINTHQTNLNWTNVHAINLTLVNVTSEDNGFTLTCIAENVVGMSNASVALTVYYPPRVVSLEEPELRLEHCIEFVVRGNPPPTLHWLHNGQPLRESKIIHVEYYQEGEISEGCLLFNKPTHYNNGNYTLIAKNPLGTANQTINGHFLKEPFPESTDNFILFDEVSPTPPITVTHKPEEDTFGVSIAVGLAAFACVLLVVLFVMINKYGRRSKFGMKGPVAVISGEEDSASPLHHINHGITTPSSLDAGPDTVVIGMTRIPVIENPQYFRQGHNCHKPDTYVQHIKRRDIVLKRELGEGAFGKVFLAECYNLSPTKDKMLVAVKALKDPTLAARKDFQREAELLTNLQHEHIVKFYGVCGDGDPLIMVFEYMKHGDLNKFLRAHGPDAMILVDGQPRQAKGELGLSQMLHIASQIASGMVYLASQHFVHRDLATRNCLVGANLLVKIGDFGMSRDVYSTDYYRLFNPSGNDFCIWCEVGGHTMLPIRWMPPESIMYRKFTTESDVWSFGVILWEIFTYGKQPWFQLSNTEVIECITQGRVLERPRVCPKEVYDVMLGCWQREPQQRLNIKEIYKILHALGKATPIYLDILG

For `CCn1c(-c2nonc2N)nc2c(C#CC(C)(C)O)nc(OC[C@H](N)c3ccccc3)cc21`, the inhibition in [1] was 3.54%; in [2] it was 1.58%; in test [3], 2.5%; in [4], 1.64%; in [5] it was 6.42%; in [6] it was 7.32%. The inhibition in test [7] was 3.73%; in test [8] it was -2.11%; in test [9], 11.2%; in test [10], 2.4%; in test [11] it was 2.98%; in test [12], 3.29%. Moreover, the inhibition in [13] was found to be 5.24%; in test [14], 1.89%; in [15], 2.08%; in test [16] it was 7.07%; in [17], 28.8%; in test [18], 3.33%. Moreover, the inhibition came out at 16% in test [19] and 4.79% in test [20].

As to `CN1CCC(n2cnc(-c3ccc(F)cc3)c2-c2ccnc(N)n2)CC1`, the inhibition was found to be 3.59% in [1]; 0.4% in test [2]; 6.74% in test [3]; 3.47% in [4]; 8.74% in test [5]; 2.63% in test [6]. Further, the inhibition in [7] was 6.31%; in test [8], -2.21%; in [9], -7.5%; in [10], 4.64%; in [11], 7.96%; in [12], 1.08%. Moreover, the inhibition came to 7.37% in test [13]; 1.63% in test [14]; 1.25% in test [15]; 3.39% in test [16]; 5.28% in test [17]; 0.79% in test [18]. Also, the inhibition in test [19] came to 5.37%; in [20] it was 2.95%.

Consider `COc1cccc(-c2c[nH]c3c(N/N=C/c4ccncc4)ncnc23)c1`, for which the inhibition in test [1] is 7.45%; in test [2], 2.41%; in test [3], 19.4%; in test [4] it was 4.04%; in test [5], 23.3%; in test [6], 4.87%. The inhibition was 16.8% in [7]; 1.21% in test [8]; 10.6% in test [9]; 4.07% in [10]; 37.7% in test [11]; 9.33% in test [12]. Also, the inhibition in [13] amounted to 55.4%; in test [14], 13.2%; in [15], 90.2%; in test [16] it was 8.9%; in [17], 35.4%; in [18], 3.34%. The inhibition in [19] came to 11.9%; in [20], 26%.

Consider `CCOc1ccc2c(-c3ccnc(Nc4cccc(C(F)(F)F)c4)n3)cnn2n1`, for which the inhibition in test [1] is 0.26%; in test [2], 0.03%; in test [3], 2.11%; in test [4], 0.07%; in [5], 3.18%; in test [6], -0.13%. Also, the inhibition was 3.47% in test [7]; -0.74% in [8]; 4.11% in test [9]; 1.41% in test [10]; 7.68% in [11]; 6.17% in test [12]. For the same compound, the inhibition in test [13] worked out at 9.87%; in test [14] it was 2.6%; in test [15], 12.5%; in [16], 4.81%; in [17], 12.9%; in [18], 0.42%. Moreover, the inhibition in test [19] worked out at 6.12%; in [20], 0.65%.

With `COc1cc2c(cc1Nc1nc(Nc3ccsc3C(N)=O)c3cc[nH]c3n1)N(C(=O)CN(C)C)CCC2(C)C`, the inhibition was found to be 13.6% in test [1]; 3.72% in test [2]; 11.4% in test [3]; 4.08% in test [4]; 11.6% in test [5]; 2.02% in test [6]. Also, the inhibition in [7] was 4.22%; in test [8] it was -4.11%; in [9], 49.6%; in [10] it was 3.59%; in [11], 13.2%; in test [12], 6.17%. In addition, the inhibition in test [13] stood at 11.7%; in test [14] it was 4.7%; in test [15] it was 13.7%; in test [16] it was 6.3%; in [17], 17.3%; in test [18], 4.1%. Also, the inhibition stood at 22.6% in test [19] and 12.1% in test [20].

In the case of `Nc1ncc(-c2cccc(S(N)(=O)=O)c2)c2scc(-c3ccc(F)c(Cl)c3)c12`, the inhibition in test [1] is 2.2%; in [2], 2.61%; in test [3], 3.28%; in [4], 1.75%; in test [5], 1.1%; in test [6] it was 82%. The inhibition in test [7] is 91.6%; in [8], -1.25%; in [9] it was 14.3%; in test [10], 3.16%; in test [11], 5.8%; in test [12] it was 2.25%. Further, the inhibition in test [13] was 14.7%; in test [14] it was 4.24%; in [15] it was 24.6%; in test [16] it was 8.9%; in test [17], 24.7%; in [18] it was 6.47%. Besides, the inhibition was found to be 31.4% in [19] and 78.5% in test [20].
